# Assay outcomes: PubChem BioAssay, National Center for Advancing Translational Sciences (NCATS)
# Rows were chosen to be rich in hits. Some 7.5% of all compounds tested hit in one or more screens of this group.
# VACV mCherry inh: qHTS for Stage-Specific Inhibitors of Vaccinia Orthopoxvirus: mCherry Reporter Primary qHTS | Potency, µM (titrated, usually from 36.5 µM), inactives show top-dose activity change, negative = inhibition, hits mostly inhibitors | 310,000 compounds, 0.63% hits | Vaccinia virus mCherry reporter infection, fluorescence | AID 720579, 2013; calls by dose curve; tested in A549 cells; further: potency means the concentration at half of the fitted maximal effect; nearly all actives have a fitted effect of over 35% in size
# FMDV antiviral: High Throughput Screening for Foot and Mouth Disease Virus Antivirals; FMDV antiviral cell-based qHTS; Potency, µM (highest dose often 57.9 µM), inactives show at the highest dose activity change, negative = inhibition, hits mostly inhibitors; 410,000 compounds, 1.2% hits; calls by dose curve; tested in HEK293T cells; further: read-out not given here; potency means the concentration at half of the fitted maximal effect; nearly all actives have a fitted effect of over 45% in size
# HCV inhibitor: qHTS Assay for Inhibitors of Hepatitis C Virus (HCV); Huh7.5.1 HCVcc-Cre infection, luciferase reporter, 44 h; Potency, µM (series often up to 41.8 µM), without a hit: at the highest dose activity change, negative = inhibition, most hits filed as inhibitors; 340,000 compounds, 3.4% hits; AID 651820, 2012; further: potency means the concentration at half of the fitted maximal effect
#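 HCVcc-Cre virus at an moi near 0.5 was added right after compound to cells cultured 4 h from seeding (1,000 cells/well). Luciferase activity was determined 44 h later, 15 min after substrate addition at RT.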
# VACV Venus inh: qHTS for Stage-Specific Inhibitors of Vaccinia Orthopoxvirus: Venus Reporter Primary qHTS | Vaccinia virus Venus reporter expression, fluorescence | 330,000 compounds, 0.46% hits | Potency, µM (series often up to 36.5 µM), inactives show top-dose activity change, negative = inhibition, actives largely listed as inhibitors; calls by dose curve; tested in A549 cells; further: potency means the concentration at half of the fitted maximal effect; nearly all actives have a fitted effect of over 30% in size
# HCMV inh: qHTS Assay for inhibitors of the human cytomegalovirus (HCMV); HFF cells, HCMV-luciferase reporter, 72 h; hits give low values; activity change, negative = inhibition, % at 57.5 µM; 410,000 compounds, 4.5% hits; in the data active means activity change below about -60%; inconclusive means no clear call, values can overlap the other calls; inactive means above about -39%
#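 Compounds were evaluated in HFFs infected with an HCMV luciferase reporter virus (MOI 1 PFU/cell). Luciferase in lysates collected 72 h post infection served as the replication measure.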
# Giardia FBPA inh: qHTS Assay for Inhibitors of Fructose-1,6-bisphosphate Aldolase from Giardia Lamblia. A8B2U2. purified Giardia FBPA. Potency, µM (top dose mostly 59.6 µM), for inactives: at the top dose activity, negative = inhibition, most hits filed as inhibitors. 290,000 compounds, 0.71% hits. AID 2451, 2010; further: potency means the concentration at half of the fitted maximal effect; nearly all actives have a fitted effect of over 55% in size
# Target sequence (A8B2U2 whole entry, looked up): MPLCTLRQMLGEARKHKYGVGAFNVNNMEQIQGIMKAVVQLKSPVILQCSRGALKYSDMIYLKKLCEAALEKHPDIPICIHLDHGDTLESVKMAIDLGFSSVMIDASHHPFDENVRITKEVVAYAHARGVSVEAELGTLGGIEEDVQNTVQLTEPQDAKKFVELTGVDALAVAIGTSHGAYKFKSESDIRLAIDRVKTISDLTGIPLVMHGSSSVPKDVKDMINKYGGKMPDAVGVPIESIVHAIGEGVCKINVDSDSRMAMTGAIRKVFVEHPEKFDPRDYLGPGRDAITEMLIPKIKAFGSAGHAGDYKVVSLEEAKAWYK
#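 Giardia FBPA (40 nM reagent) was preincubated 10 min at RT with compound (up to 57.5 uM final), then substrate plus GAPDH/TPI/NAD/arsenate coupling system with diaphorase/resazurin was added; resorufin fluorescence (525/598 nm) was read after 20 min.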
# * hit, by the source's call; i = inactive; ? = inconclusive; · = not tested or not shown; + = active, no number. Unless noted, the call rests on the fitted dose curve; in most records, active means well fitted curve in the direction sought with a large enough effect; inconclusive means small, poorly fitted or top-dose-only effect, or another doubt; inactive means no such curve, though single readings can be large; an effect the other way counts as inactive or inconclusive. On the % scale 0 is the no-effect control and ±100 the full control effect.
SMILES,VACV mCherry inh,FMDV antiviral,HCV inhibitor,VACV Venus inh,HCMV inh,Giardia FBPA inh
CCc1ccc(/C=C2\SC(=S)N(CCCC(=O)Nc3ccccc3C(=O)O)C2=O)cc1,·,0%,1%,·,+,·
O=C(NCc1ccccn1)c1cccc(S(=O)(=O)N2CCc3ccccc32)c1,-6%,-11%,?,-12%,8,·
CCN(C(=O)CC(C)C)c1nnc(Cn2nnc3ccccc32)s1,?,?,13µM*,-20%,-36,0%
COc1ccc(C(=O)CCc2ccccc2)cc1,·,52%,11µM*,·,?,3%
Cc1ccc(SCCC(=O)NCc2ccncc2)cc1,i,-9%,7%,-11%,-26,-4%
O=[N+]([O-])c1ccc(NN=C2CC3CCC2C3)c([N+](=O)[O-])c1 (stereo not given),64%,0%,·,10%,11,·
CCOc1ccc(NC(=O)c2ccccc2O)cc1,·,-37%,-16%,-29%,15,4%
FC(F)Oc1ccc(-c2csc(=Nc3cccnc3)n2CC2CCCO2)cc1 (stereo not given),-27%,8.9µM*,11µM*,-25%,-76*,-20%
CC(Oc1ccc(Br)cc1)C(=O)Nc1nc(-c2ccccn2)cs1 (stereo not given),13µM*,40µM*,11µM*,?,-88*,·
CCOc1ccc(Nc2c(S(=O)(=O)c3ccc(C)cc3)cnc3cc(OC)c(OC)cc23)cc1,-4%,-11%,·,-25%,-12,·
Cc1ccc(NC(=O)CSc2nc3ccccc3c(=O)n2CCCN2CCCCC2)cc1Cl,?,-25%,2µM*,?,-97*,5%
COc1ccc(Nc2sc(C(=O)c3ccccc3)c(N)c2C(=O)Nc2cc(C)ccc2C)c(OC)c1,i,-9%,·,-22%,-74*,·
COCCS(=O)(=O)N(Cc1ccc(Br)cc1)[C@@H](C)C(=O)OC,?,-28%,8%,7.1µM*,-10,·
COC(=O)c1cc(=O)n(CCc2ccccc2F)c(=Nc2ccc(F)c(Cl)c2)s1,?,16µM*,7.9µM*,?,?,-5%
Cc1cccc(NS(=O)(=O)c2ccc(C)c(C(=O)NNC(=O)c3csc(N4CCOCC4)n3)c2)c1,·,9%,-20%,·,0,·
Cc1cc(C)c(/C=N/NC(N)=O)c(C)c1/C=N/NC(N)=O,-21%,7%,5%,-3%,?,-4%
COc1ccc(C2=C(Nc3ccc(C)cc3C)c3ccccc3C2=O)cc1,-8%,0%,·,-6%,3,·
COc1ccc(/C=N/NC(=O)c2cccc([N+](=O)[O-])c2)cc1OC(=O)c1ccccc1,?,33%,11µM*,?,-35,4%
O=C(Nc1cccc(S(=O)(=O)N2CCCCC2)c1)c1ccc2ncsc2c1,·,-14%,7.9µM*,·,-9,-12%
CCC(Oc1ccc(Cl)cc1)C(=O)OC1CC2CCC(C1)N2C (stereo not given),-6%,-14%,·,-23%,·,·
Cc1cc(S(=O)(=O)Nc2ccc(C(=O)N3CCN(C(=O)c4ccco4)CC3)cc2)ccc1F,-3%,-18%,-25%,-29%,-20,8%
Cc1ccc(NC(=O)c2c(Nc3ccccc3C)sc(C(=O)c3ccccc3)c2N)cc1,?,?,·,-30%,-30,·
COc1cc(NC(=S)NCCc2ccc(S(N)(=O)=O)cc2)c(OC)cc1Cl,·,2%,-21%,·,-61*,?
OC1CCCC1NCc1ccnc2cc(Cl)ccc12 (stereo not given),-10%,-8%,1%,-2%,-5,·
Cc1nc2ccccc2c2oc(C(=O)NCC3COc4ccccc4O3)cc12 (stereo not given),?,?,10µM*,-16%,?,-2%
SMILES,VACV mCherry inh,FMDV antiviral,HCV inhibitor,VACV Venus inh,HCMV inh,Giardia FBPA inh
O=C1c2ccccc2C(=O)N1/N=C/c1ccc(O)c(O)c1O,-2%,8%,29%,12%,·,7.9µM*
Nc1c(C(=O)c2ccc(F)cc2)sc(Nc2ccccc2F)c1S(=O)(=O)c1ccc(Br)cc1,-6%,-18%,·,-26%,-71*,·
COc1ccc(NC(=O)C2CC(=O)N(Cc3ccc(C)cc3)C2)cc1S(=O)(=O)N1CCCCC1 (stereo not given),-11%,-13%,?,?,-8,5%
CCS(=O)(=O)c1ncc(Cl)c(C(=O)Nc2c(C(=O)Nc3cccc(C)c3)oc3ccccc23)n1,-20%,-17%,·,-9%,19,·
O=[N+]([O-])c1ccc(S(=O)(=O)N2CCN(Cc3c[nH]c4ccccc34)CC2)cc1,·,-13%,22µM*,·,61,?
COC(=O)CSC1=C(C#N)C(=O)NC(c2ccccc2)S1 (stereo not given),·,7.9µM*,13%,·,-16,?
CC(=O)c1ccc(N2CCN(C(=O)c3cc4c(C)nc5ccccc5c4o3)CC2)cc1,·,?,14%,·,?,-4%
CC1=C(C(=O)OC(C)C)C(c2cccnc2)n2ncnc2N1 (stereo not given),28µM*,-6%,-3%,28µM*,18,0%
O=C(Cn1cnc2cc([N+](=O)[O-])ccc2c1=O)Nc1cccc(S(=O)(=O)N2CCCCC2)c1,·,?,5.6µM*,·,?,·
COc1cccc(-c2nc(CS(=O)(=O)CC(=O)NC3CCCc4ccccc43)c(C)o2)c1 (stereo not given),-15%,-7%,11µM*,-26%,?,-11%
CCOc1cc(/C=N/N2CCN(Cc3ccccc3)CC2)ccc1O,-5%,-15%,-6%,-5%,-16,-1%
CC(C)CC1(C2CCCC2)NC(=O)NC1=O (stereo not given),i,-12%,3%,-3%,-27,·
Cc1csc2ncnc(NC3CCN(Cc4ccccc4)CC3)c12,-1%,-22%,1.8µM*,0%,?,-1%
Cc1ccc(-c2csc3ncnc(N4CCN(Cc5ccccc5)CC4)c23)cc1,·,?,?,·,-9,6%
Cc1ccc(S(=O)(=O)N2CCOCC2)cc1C(=O)NCCCN1CCCC1=O,i,-18%,·,-13%,29,·
Cc1cc(SCC(=O)NN)c2cc(Br)ccc2n1,-11%,27%,3%,-14%,-66*,-13%
C[C@H](CO)N1C[C@H](C)[C@@H](CN(C)Cc2ccc(C(=O)O)cc2)Oc2ccc(NS(=O)(=O)c3cn(C)cn3)cc2C1=O,-9%,-13%,22%,-7%,8,·
